Laboratory results from ChEMBL document CHEMBL2218924, “A broad activity screen in support of a chemogenomic map for kinase signalling research and drug discovery” (Biochem J, 2013).

Experiments:
[1] = biological target: Death-associated protein kinase 1 (Homo sapiens) (UniProt P53355); settings: at 10 µM
[2] = biological target: Death-associated protein kinase 2 (Homo sapiens) (UniProt Q9UIK4); settings: at 1 µM
[3] = biological target: Death-associated protein kinase 2 (Homo sapiens) (UniProt Q9UIK4); settings: at 10 µM
[4] = biological target: T1, Serine/threonine-protein kinase DCLK2 (Homo sapiens) (UniProt Q8N568); settings: at 1 µM
T1 sequence (whole entry): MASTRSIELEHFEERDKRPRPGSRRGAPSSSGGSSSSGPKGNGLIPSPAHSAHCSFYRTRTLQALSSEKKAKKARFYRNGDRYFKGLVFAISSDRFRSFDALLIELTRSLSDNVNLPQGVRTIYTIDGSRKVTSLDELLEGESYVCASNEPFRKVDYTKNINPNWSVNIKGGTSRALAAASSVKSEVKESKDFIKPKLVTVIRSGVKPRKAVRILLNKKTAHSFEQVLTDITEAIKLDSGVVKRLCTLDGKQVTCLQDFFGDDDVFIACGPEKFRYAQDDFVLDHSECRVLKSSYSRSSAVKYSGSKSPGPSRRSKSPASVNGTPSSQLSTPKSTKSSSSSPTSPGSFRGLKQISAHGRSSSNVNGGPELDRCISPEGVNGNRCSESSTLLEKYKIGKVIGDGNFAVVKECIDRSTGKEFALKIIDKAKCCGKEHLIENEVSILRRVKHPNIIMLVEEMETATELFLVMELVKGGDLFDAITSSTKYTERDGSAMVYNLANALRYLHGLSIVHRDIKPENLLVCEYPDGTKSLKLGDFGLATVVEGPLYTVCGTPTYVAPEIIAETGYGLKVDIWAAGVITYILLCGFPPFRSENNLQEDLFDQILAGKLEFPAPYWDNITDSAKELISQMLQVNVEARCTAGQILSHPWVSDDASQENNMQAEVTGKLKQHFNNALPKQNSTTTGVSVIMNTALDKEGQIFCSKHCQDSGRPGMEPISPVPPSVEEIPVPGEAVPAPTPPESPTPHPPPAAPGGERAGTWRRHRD

[5] = biological target: T1, Serine/threonine-protein kinase DCLK2 (Homo sapiens); settings: at 10 µM
[6] = biological target: T2, Discoidin domain-containing receptor 2 (Homo sapiens) (UniProt Q16832); settings: at 1 µM
T2 sequence (whole entry): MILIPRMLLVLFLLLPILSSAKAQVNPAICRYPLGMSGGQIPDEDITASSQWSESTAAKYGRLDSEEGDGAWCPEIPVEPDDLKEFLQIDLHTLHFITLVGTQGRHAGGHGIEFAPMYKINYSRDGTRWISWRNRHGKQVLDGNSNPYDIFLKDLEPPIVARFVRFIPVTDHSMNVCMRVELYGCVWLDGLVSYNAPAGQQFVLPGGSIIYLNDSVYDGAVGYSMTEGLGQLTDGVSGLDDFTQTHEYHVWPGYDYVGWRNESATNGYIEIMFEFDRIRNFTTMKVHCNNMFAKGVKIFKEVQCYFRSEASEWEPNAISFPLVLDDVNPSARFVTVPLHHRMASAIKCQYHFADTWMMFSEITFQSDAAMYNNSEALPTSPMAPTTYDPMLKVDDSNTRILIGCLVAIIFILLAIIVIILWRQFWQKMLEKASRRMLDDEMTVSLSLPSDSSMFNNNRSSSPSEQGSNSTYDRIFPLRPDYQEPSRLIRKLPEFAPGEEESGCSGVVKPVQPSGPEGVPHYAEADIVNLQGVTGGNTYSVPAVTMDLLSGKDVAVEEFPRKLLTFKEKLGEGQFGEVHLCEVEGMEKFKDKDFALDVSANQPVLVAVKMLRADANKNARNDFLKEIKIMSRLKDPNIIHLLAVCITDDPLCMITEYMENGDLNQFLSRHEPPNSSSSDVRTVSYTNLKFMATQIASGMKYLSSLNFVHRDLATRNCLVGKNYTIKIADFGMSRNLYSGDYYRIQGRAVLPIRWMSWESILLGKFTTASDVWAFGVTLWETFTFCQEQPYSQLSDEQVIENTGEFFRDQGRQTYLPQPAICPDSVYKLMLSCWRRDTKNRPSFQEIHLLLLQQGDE

[7] = biological target: T2, Discoidin domain-containing receptor 2 (Homo sapiens); settings: at 10 µM
[8] = biological target: T3, Myotonin-protein kinase (Homo sapiens) (UniProt Q09013); settings: at 1 µM
T3 sequence (whole entry): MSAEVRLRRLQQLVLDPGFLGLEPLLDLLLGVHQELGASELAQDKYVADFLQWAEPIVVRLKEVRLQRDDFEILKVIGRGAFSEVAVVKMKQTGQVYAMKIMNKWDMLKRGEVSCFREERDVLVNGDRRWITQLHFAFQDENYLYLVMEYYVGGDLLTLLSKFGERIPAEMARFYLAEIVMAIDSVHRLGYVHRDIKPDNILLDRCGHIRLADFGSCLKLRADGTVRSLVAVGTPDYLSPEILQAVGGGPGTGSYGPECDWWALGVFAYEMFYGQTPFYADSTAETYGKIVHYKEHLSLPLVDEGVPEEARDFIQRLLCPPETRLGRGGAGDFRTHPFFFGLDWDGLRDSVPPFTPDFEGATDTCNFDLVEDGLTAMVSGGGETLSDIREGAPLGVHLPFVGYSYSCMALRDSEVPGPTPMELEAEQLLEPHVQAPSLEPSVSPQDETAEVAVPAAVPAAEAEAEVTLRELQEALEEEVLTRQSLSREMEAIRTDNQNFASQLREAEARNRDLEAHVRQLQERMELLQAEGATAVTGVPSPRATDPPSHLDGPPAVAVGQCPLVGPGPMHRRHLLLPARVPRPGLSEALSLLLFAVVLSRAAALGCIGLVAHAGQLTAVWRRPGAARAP

[9] = biological target: T3, Myotonin-protein kinase (Homo sapiens); settings: at 10 µM
[10] = biological target: T4, Serine/threonine-protein kinase 17A (Homo sapiens) (UniProt Q9UEE5); settings: at 1 µM
T4 sequence (whole entry): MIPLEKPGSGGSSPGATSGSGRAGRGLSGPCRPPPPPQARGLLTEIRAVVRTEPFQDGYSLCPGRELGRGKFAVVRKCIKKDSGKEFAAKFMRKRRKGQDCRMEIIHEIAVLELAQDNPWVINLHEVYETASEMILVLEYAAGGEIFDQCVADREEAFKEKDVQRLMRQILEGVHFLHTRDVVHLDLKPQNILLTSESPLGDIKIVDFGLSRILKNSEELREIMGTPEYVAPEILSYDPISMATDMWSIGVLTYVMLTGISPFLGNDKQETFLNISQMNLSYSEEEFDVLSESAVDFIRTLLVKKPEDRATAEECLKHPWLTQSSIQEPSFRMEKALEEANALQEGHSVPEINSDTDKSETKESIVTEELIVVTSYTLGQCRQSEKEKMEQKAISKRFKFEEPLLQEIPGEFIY

[11] = biological target: T4, Serine/threonine-protein kinase 17A (Homo sapiens); settings: at 10 µM
[12] = biological target: T5, Dual specificity tyrosine-phosphorylation-regulated kinase 2 (Homo sapiens) (UniProt Q92630); settings: at 1 µM
T5 sequence (whole entry): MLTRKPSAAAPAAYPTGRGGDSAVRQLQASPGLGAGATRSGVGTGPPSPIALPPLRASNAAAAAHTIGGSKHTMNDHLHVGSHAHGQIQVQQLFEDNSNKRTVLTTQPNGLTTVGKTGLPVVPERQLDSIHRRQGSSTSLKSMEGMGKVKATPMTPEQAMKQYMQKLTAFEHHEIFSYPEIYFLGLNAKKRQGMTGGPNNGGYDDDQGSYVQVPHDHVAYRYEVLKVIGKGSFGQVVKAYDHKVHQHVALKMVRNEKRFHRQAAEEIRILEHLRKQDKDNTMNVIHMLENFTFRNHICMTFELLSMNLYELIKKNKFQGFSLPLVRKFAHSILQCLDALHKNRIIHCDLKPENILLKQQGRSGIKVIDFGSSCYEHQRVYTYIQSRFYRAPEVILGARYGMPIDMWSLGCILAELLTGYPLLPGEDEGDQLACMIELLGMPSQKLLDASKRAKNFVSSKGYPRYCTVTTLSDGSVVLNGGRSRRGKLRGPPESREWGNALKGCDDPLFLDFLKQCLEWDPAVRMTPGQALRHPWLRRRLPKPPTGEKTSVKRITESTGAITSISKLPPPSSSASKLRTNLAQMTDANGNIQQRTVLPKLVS

[13] = biological target: T5, Dual specificity tyrosine-phosphorylation-regulated kinase 2 (Homo sapiens); settings: at 10 µM
[14] = biological target: T6, Ephrin type-A receptor 1 (Homo sapiens) (UniProt P21709); settings: at 1 µM
T6 sequence (whole entry): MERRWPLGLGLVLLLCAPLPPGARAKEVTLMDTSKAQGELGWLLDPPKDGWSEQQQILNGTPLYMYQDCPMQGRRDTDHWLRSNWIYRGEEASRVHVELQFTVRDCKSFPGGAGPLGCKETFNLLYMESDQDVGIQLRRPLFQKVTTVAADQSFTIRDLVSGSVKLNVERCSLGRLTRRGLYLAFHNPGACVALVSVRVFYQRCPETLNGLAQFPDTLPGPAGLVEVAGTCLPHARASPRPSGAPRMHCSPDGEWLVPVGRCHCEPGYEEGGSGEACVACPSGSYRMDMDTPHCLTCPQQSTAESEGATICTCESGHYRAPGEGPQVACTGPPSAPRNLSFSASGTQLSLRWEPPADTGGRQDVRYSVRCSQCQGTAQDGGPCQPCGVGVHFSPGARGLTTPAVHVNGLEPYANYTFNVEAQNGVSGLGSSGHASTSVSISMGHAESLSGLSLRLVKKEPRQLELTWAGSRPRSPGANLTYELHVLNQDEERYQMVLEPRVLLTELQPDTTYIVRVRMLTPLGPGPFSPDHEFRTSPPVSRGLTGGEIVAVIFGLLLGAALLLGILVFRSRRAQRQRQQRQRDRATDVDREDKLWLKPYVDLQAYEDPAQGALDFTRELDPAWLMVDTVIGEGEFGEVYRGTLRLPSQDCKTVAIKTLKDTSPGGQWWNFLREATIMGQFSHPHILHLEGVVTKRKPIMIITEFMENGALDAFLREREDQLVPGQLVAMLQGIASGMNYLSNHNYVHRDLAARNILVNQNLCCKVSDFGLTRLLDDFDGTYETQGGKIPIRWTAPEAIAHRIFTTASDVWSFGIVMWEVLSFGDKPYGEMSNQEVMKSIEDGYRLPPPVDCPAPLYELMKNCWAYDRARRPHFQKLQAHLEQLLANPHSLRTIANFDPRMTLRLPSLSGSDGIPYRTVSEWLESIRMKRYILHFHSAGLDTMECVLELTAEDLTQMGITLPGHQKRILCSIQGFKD

[15] = biological target: T6, Ephrin type-A receptor 1 (Homo sapiens); settings: at 10 µM
[16] = biological target: Ephrin type-A receptor 2 (Homo sapiens) (UniProt P29317); settings: at 1 µM
[17] = biological target: Ephrin type-A receptor 2 (Homo sapiens) (UniProt P29317); settings: at 10 µM
[18] = biological target: T7, Ephrin type-A receptor 3 (Homo sapiens) (UniProt P29320); settings: at 1 µM
T7 sequence (whole entry): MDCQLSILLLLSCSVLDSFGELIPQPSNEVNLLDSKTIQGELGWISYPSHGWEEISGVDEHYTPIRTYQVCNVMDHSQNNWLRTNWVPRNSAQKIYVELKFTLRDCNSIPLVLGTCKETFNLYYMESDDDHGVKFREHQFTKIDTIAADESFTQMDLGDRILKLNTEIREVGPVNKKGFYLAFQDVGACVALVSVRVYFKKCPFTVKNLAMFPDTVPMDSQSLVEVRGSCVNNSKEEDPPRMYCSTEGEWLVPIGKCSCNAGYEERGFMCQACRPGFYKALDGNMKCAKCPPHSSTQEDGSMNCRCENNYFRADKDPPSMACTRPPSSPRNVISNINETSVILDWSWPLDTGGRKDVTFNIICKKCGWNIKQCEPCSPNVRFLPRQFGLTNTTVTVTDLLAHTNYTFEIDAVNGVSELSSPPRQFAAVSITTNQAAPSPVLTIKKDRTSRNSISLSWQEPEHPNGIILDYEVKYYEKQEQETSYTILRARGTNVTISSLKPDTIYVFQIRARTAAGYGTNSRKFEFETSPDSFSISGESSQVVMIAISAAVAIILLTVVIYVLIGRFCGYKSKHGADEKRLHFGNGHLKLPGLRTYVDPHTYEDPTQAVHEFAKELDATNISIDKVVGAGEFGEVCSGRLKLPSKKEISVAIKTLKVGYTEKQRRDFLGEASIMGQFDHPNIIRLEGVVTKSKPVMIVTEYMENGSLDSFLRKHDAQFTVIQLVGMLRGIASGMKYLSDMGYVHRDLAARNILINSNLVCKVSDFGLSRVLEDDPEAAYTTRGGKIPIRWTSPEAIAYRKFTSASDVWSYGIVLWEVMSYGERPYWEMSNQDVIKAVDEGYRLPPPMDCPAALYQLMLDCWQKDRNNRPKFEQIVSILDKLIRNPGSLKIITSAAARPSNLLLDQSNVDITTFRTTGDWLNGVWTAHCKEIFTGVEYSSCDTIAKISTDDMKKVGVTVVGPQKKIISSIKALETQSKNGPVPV

Sequence of Ephrin type-A receptor 2 (Homo sapiens) (P29317 whole entry): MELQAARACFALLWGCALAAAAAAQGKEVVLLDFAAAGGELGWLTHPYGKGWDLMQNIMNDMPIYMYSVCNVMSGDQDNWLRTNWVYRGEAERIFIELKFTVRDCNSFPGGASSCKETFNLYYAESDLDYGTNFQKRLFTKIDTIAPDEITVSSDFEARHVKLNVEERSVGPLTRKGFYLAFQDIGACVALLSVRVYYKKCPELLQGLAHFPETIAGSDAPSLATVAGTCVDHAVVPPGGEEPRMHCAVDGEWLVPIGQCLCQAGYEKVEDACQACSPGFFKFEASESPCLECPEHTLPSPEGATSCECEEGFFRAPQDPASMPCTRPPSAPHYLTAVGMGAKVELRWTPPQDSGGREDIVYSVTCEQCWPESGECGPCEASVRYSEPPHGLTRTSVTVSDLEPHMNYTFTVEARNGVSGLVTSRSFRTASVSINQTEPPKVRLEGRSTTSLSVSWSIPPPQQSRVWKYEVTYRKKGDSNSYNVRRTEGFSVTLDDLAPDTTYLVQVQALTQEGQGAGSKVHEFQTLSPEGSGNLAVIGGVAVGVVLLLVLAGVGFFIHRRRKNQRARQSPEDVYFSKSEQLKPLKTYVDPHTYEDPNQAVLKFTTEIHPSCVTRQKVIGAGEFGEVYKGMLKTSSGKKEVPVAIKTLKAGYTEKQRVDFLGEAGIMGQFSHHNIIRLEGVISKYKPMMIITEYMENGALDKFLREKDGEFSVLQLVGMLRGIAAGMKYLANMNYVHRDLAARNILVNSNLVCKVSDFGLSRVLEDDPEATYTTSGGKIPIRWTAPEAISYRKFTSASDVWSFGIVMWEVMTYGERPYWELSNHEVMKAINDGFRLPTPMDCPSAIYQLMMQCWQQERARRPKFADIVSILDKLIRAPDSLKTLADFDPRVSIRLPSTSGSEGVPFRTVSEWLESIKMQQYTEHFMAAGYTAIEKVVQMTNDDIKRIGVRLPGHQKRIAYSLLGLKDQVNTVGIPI
Sequence of Death-associated protein kinase 2 (Homo sapiens) (Q9UIK4 whole entry, looked up): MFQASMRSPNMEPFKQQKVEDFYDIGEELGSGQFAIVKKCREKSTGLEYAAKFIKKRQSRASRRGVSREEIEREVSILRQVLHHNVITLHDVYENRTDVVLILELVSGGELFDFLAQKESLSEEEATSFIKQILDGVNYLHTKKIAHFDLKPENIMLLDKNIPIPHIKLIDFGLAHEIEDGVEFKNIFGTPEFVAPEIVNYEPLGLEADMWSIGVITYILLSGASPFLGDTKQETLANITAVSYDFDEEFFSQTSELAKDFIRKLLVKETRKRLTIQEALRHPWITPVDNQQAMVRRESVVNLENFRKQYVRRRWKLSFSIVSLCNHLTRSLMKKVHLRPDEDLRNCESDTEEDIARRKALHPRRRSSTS
Sequence of Death-associated protein kinase 1 (Homo sapiens) (P53355 whole entry, looked up): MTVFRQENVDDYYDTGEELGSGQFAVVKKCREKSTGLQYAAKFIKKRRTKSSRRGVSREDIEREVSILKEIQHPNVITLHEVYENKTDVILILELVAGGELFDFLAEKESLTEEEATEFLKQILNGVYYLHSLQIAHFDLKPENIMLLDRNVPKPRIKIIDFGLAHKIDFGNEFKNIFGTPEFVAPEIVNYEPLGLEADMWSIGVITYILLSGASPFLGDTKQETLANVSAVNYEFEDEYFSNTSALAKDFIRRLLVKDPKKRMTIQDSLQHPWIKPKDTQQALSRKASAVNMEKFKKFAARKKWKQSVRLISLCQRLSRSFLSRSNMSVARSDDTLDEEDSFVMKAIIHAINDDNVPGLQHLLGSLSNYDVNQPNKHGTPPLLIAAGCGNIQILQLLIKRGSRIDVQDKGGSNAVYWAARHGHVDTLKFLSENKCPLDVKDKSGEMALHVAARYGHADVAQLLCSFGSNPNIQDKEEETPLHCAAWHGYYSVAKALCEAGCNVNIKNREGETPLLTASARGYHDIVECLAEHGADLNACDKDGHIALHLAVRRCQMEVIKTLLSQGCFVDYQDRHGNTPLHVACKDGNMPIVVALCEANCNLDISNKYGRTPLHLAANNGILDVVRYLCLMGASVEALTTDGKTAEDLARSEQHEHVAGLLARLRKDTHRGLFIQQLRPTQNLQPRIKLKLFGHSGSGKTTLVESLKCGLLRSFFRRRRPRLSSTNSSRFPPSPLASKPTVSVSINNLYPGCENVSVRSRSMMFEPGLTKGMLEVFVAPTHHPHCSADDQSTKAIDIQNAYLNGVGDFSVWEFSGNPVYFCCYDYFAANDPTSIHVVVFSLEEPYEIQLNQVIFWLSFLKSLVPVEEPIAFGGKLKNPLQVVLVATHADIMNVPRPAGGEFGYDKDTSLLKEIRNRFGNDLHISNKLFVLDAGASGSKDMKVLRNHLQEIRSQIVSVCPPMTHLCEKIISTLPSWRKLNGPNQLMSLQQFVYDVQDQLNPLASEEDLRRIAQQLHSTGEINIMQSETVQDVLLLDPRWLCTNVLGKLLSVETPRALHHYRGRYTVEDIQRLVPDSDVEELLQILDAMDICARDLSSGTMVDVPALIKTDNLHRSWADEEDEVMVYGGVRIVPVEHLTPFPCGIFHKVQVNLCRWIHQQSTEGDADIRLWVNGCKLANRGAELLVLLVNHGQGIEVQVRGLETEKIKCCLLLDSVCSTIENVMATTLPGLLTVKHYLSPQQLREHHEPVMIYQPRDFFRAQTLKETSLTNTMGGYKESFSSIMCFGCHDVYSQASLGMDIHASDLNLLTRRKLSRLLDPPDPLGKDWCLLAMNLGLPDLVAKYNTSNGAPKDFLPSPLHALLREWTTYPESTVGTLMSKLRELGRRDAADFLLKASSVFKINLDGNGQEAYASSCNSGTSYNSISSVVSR

Row | SMILES | residual activity [1] [%] | residual activity [2] [%] | residual activity [3] [%] | residual activity [4] [%] | residual activity [5] [%] | residual activity [6] [%] | residual activity [7] [%] | residual activity [8] [%] | residual activity [9] [%] | residual activity [10] [%] | residual activity [11] [%] | residual activity [12] [%] | residual activity [13] [%] | residual activity [14] [%] | residual activity [15] [%] | residual activity [16] [%] | residual activity [17] [%] | residual activity [18] [%]
1 | Cc1ccc(S(=O)(=O)/C=C/C#N)cc1 | 87 | 104 | 105 | 125 | 99 | 98 | 100 | 125 | 100 | 105 | 95 | 96 | 102 | 95 | 92 | 106 | 108 | 103
2 | O=C1Nc2ccc(Br)cc2/C1=C\c1cc2c([nH]1)CCCC2 | – | – | – | – | – | 110 | – | 115 | 130 | 48 | 40 | 97 | 99 | – | 105 | 112 | 97 | 108
